About 4,300 (8.3%) of roughly 52,000 compounds were called active. The sample holds actives, similar compounds and a random draw of the others, so the mix is not that of the screen. Rule as the data show it: active = survival mostly below about 52% (no sharp cut-off); inactive = mostly above about 56%.
These compounds were tested on DeltatarO mutant (assay: growth inhibition of S. aureus wild type versus tarO mutant, primary screen, teichoic acid synthesis inhibitors, RN4220, OD600 (AID 463173)). Conditions: OD600, 18 h, stronger effect = lower value, screened at 18.75 µg/mL (by protocol).
`CC(=O)c1ccc(N2C(=O)N(CC(=O)c3ccc(F)cc3)c3ccccc3S2(=O)=O)cc1` was tested, and the survival was 102% (inactive).
`Cc1cccc(NC(=O)Cn2nnc(C(=O)Nc3ccc(F)c(Cl)c3)c2N)c1` was tested, and the survival was 101% (inactive).
`CCOc1cc(C2Nc3ccccc3-c3nnc(SCc4ccccc4)nc3O2)ccc1OC` (centres undefined) was tested, and the survival was 45% (active).
With `CCOc1cc2sc(N3CCC(C(=O)Nc4ccc(CC)cc4)CC3)nc2cc1Br` the survival was 86% (inactive).
With `Nc1ccc(Cc2nc3ccccc3[nH]2)cc1` the survival was 86% (inactive).
For `COc1ccc(-c2cn3cccnc3n2)cc1NC(=O)c1cc(C)cc(C)c1`, the survival was 61% (inactive).
`Cc1ccc(C)c(NS(=O)(=O)c2cc3c4c(c2)C(C)C(=O)N4CCC3)c1` (centres undefined) was tested, and the survival was 106% (inactive).
For `Cc1ccc(NC(=O)C(c2ccccc2)N2Cc3ccccc3C2=O)cc1Cl` (centres undefined), the survival was 75% (inactive).
In the case of `COc1ccc(N2CCN(C(=O)c3noc4c3CCCCC4)CC2)cc1`, the survival is reported as 72% (inactive).
`CCc1ccc(NC(=O)CSc2nnc(-c3nonc3NC(C)=O)n2-c2ccccc2)cc1` was tested, and the survival was 43% (active).
In the case of `Cc1ccc(NC(=O)Cn2c(=O)oc3cc(S(=O)(=O)N4CCCC4)ccc32)cc1F`, the survival is reported as 113% (inactive).
With `Cc1cccc(N(C)S(=O)(=O)c2nnc(NC(=O)C(C)(C)C)s2)c1` the survival was 99% (inactive).
For `Cc1c(Cl)cccc1NC(=O)CSc1nc2ncccc2o1`, the survival was 6% (active).
With `CCOc1ccccc1NC(=O)CSc1nc2c(c(=O)[nH]1)CCC2` the survival was 101% (inactive).
In the case of `CCN1CCN(c2ncc3c(n2)CCN(Cc2ccccc2C)C3)CC1`, the survival is reported as -1% (active).
With `Cc1cc(C)cc(Nc2nc3cc(Cl)c(Cl)cc3nc2-n2nc(C)cc2C)c1` the survival was 89% (inactive).
With `O=C1Nc2ccccc2Oc2cc(Oc3ccccc3)ccc21` the survival was 33% (active).
With `COC(=O)c1ccc(-n2c(/C=C\c3cccc(Br)c3)nc3ccccc3c2=O)cc1` the survival was 70% (inactive).
For `CCOC(=O)c1c(C)[nH]c(CCC(=O)NCc2ccc(F)cc2)c1C`, the survival was 89% (inactive).
In the case of `CCOCCCNC(=O)c1[nH]c2cc(C)ccc2c1Sc1ccc(Cl)cc1`, the survival is reported as 85% (inactive).
With `CCCS(=O)(=O)c1ncc(Cl)c(C(=O)Nc2scc(-c3ccccc3)c2C(=O)OCC)n1` the survival was 25% (active).
In the case of `Cc1ccc2oc(=O)n(CCNC(=O)Nc3ccccc3C)c2c1`, the survival is reported as 109% (inactive).
With `O=S(=O)(Nc1ccc2nc(-c3ccc(F)cc3)oc2c1)c1ccccc1` the survival was 32% (active).
In the case of `Cc1ccc(C)c(NC(=O)Cn2cnc3nc4c(cc3c2=O)CCCC4)c1`, the survival is reported as 89% (inactive).
`COc1ccc(CCNC(=O)c2ccc3c(c2)N(Cc2cc(C)ccc2C)C(=O)c2ccccc2S3=O)cc1OC` (centres undefined) was tested, and the survival was 70% (inactive).
`CC(=O)c1cccc(NC(=O)c2nc(-c3ccc(C)cc3)n3c2CCCCC3)c1` was tested, and the survival was 34% (active).
For `Cc1nnsc1C(=O)Oc1ccc(C(C)C)cc1`, the survival was 89% (inactive).
For `CC(C)CN(c1ccccc1)S(=O)(=O)c1nnc(NC(=O)C2CCCCC2)s1`, the survival was 51% (inactive).
With `Cc1ccc(C(C)(C)C)c(OCC(=O)NCCc2nc3ccccc3[nH]2)c1` the survival was 70% (inactive).
For `Cc1cccc(CSc2ncc(Cl)c(C(=O)Nc3sc4c(c3C(N)=O)CCCC4)n2)c1`, the survival was 112% (inactive).
For `Cc1ccc(/C=C(\C#N)c2nc(-c3ccc(-c4ccccc4)cc3)cs2)cc1`, the survival was 57% (inactive).
With `COc1ccc(CC(NC(C)=O)C(=O)NC2CCN(c3nc(OC)nc(OC)n3)CC2)cc1` (centres undefined) the survival was 88% (inactive).
For `COc1ccc(-n2cnc3cc(C(=O)NC4CCCCCC4)ccc32)cc1`, the survival was 117% (inactive).
`O=C(CSc1ccccc1)N1CCc2c([nH]c3ccccc23)C1c1ccc(F)cc1` (centres undefined) was tested, and the survival was 76% (inactive).
For `Cc1nn(Cc2ccc(Cl)cc2)c(C)c1NC(=O)c1noc2c1CCc1ccccc1-2`, the survival was 31% (active).
`O=C(Cn1c(=O)n(-c2ccccc2)c(=O)c2c3c(sc21)CCCC3)Nc1ccc(F)cc1` was tested, and the survival was 98% (inactive).
`COc1ccc(C(C)=O)cc1CSc1nc(Nc2ccc(F)c(F)c2)c2ccccc2n1` was tested, and the survival was 25% (active).
For `CCOc1ccc(Oc2nc(NC)nc(N3CCOCC3)n2)nn1`, the survival was 99% (inactive).
For `CCN(CC)CCN(C(=O)c1ccco1)c1nc2c(C)c(C)ccc2s1`, the survival was 77% (inactive).
For `Cc1cccc(N2CCN(S(=O)(=O)c3nnc(NC(=O)c4ccc(Cl)cc4)s3)CC2)c1`, the survival was 54% (inactive).
With `CCOC(=O)c1cc(-c2ccccc2)n(CCC(=O)Nc2ccc(OC)c(Cl)c2)c1C` the survival was 92% (inactive).
In the case of `CCN1C(=O)c2ccccc2Sc2ccc(NC(=O)Nc3cc(C)cc(C)c3)cc21`, the survival is reported as 67% (inactive).
In the case of `CCCCOc1ccc(Cn2c(=O)oc3ccc(C)cc32)cc1`, the survival is reported as 40% (active).
With `Cc1ccc(C(=O)CSc2nnc(-c3ccccc3)n2-c2ccccc2)cc1` the survival was 99% (inactive).
`COc1cc(NS(=O)(=O)c2ccc3[nH]c4c(c3c2)CCCCCC4)cc(OC)c1` was tested, and the survival was 64% (inactive).
`CC(C)N(Cc1ccccc1)C(=O)CCS(=O)(=O)c1cc2c(cc1Cl)NC(=O)CO2` was tested, and the survival was 103% (inactive).
`CCN(CC)C(=O)CSc1nnc(Cc2ccccc2)n1CC` was tested, and the survival was 50% (inactive).
`Cc1ccc(C)c(NC(=O)CCc2nc3cccnc3n2Cc2cccs2)c1` was tested, and the survival was 73% (inactive).
With `O=C(NCCN1CCCCC1)c1ccc(Cn2c(SCc3cccc(F)c3)nc3cccnc32)cc1` the survival was 103% (inactive).
In the case of `Cc1ccc(NC(=O)Cn2cc(C(=O)C3CCCCC3)c3ccccc32)c(C)c1`, the survival is reported as 78% (inactive).
In the case of `CC1CCN(S(=O)(=O)c2ccc3nc(N4CCN(c5ccccc5)CC4)ccc3c2)CC1`, the survival is reported as 78% (inactive).
With `CC(C)(C)C(=O)OCc1cc(=O)n2nc(C3CC3)sc2n1` the survival was 80% (inactive).
With `CCOC(=O)c1[nH]c(Cc2[nH]c(C(=O)OCC)c(C)c2CC(=O)OC)c(CCC(=O)OC)c1C` the survival was 70% (inactive).
In the case of `Cc1ccc(CCNC(=O)c2ccc(Nc3nc4ccccc4n4nnnc34)cc2)cc1`, the survival is reported as 72% (inactive).
With `CC1(C)CC(=O)C2=C(C1)NC1=C(C(=O)CC(C)(C)C1)C2c1ccc2c(c1)OCO2` the survival was 96% (inactive).
For `CCC(C)NC(=O)Cn1c(=O)cc(-c2ccccc2)c2c(C)nn(C)c21` (centres undefined), the survival was 70% (inactive).
With `CCSc1nsc(NC(=O)Nc2cccc(OC)c2)n1` the survival was 96% (inactive).
`Cc1ccc(CSc2nnc(-c3ccc(O)cc3)o2)cc1` was tested, and the survival was 84% (inactive).
In the case of `CCC1CN(C(=O)NCc2cccc(OC)c2)c2ccccc2O1` (centres undefined), the survival is reported as 62% (inactive).
For `COc1cc(C2C(C(=O)Nc3ccccc3C)=C(C)Nc3ncnn32)ccc1OCC(N)=O` (centres undefined), the survival was 82% (inactive).
`Cc1cccc(-c2nc(CN3CCCC(C(=O)NCc4ccc(Cl)cc4)C3)c(C)o2)c1` (centres undefined) was tested, and the survival was 18% (active).
With `COc1ccc(N2CCN(CCCNC(=O)c3sc4ncccc4c3-n3cccc3)CC2)cc1` the survival was 101% (inactive).
In the case of `COc1ccc(Cn2cc(C(=O)c3ccc(F)cc3)c(=O)c3cc4c(cc32)OCCO4)cc1`, the survival is reported as 66% (inactive).
With `CC(C)(C)n1nnnc1CN1CCC(NC(=O)Nc2ccc(F)cc2)CC1` the survival was 102% (inactive).
With `CCCOC(=O)CSc1ncnc2sc3c(c12)CCC(C)C3` (centres undefined) the survival was 7% (active).
With `O=c1[nH]c(-c2ccc(S(=O)(=O)N3CCCC3)cc2)nc2sc3c(c12)CCCC3` the survival was 120% (inactive).
With `Cc1cc(C(=O)Nc2ccc(-n3c(C)nc4ccccc4c3=O)cc2)ccc1[N+](=O)[O-]` the survival was 131% (inactive).
`CCN(c1ccccc1)S(=O)(=O)c1ccc(NC(=O)c2cc(=O)c3ccccc3o2)cc1` was tested, and the survival was 63% (inactive).
`Cn1c(=O)c2cc(C(=O)N3CCN(c4cccc(C(F)(F)F)c4)CC3)sc2c2ccccc21` was tested, and the survival was 92% (inactive).
For `CC(C)Cn1cc(NC(=O)N2CCN(c3cccc(C(F)(F)F)c3)CC2)c2ccccc2c1=O`, the survival was 77% (inactive).
For `Cc1cc(C)c(Cn2c(C(O)c3ccccc3)nc3ccccc32)c(C)c1` (centres undefined), the survival was 31% (active).
With `COc1ccccc1CNC(=O)c1c2c(nc3ccccc13)C(=O)N(C1CCCCC1)C2` the survival was 99% (inactive).
In the case of `COc1cc(CNc2ccc3c(c2)ncn3C(C)C)cc(OC)c1OC`, the survival is reported as 64% (inactive).
`CN(C(=O)c1ccccc1)C1CCS(=O)(=O)C1` (centres undefined) was tested, and the survival was 90% (inactive).
With `CCn1ccc2cc(S(=O)(=O)N3CCCN(C(=O)Nc4cccc(SC)c4)CC3)ccc21` the survival was 47% (active).
For `COCCCNc1nc2c(c(=O)[nH]c(=O)n2C)n1CC(O)COc1ccc(Cl)cc1` (centres undefined), the survival was 66% (inactive).
`CCOc1ccccc1NC(=O)C1CCCN1S(=O)(=O)c1ccc2nc(-c3ccccc3)[nH]c2c1` (centres undefined) was tested, and the survival was 50% (inactive).
With `CCCC12CN3CC(C)(CN(C1)C3c1cn(CC)c3ccccc13)C2=O` (centres undefined) the survival was 83% (inactive).
`Cc1ccc(C(=O)/C=C/c2cn(CC(O)CN3CCCCCC3)c3ccccc23)cc1` (centres undefined) was tested, and the survival was 12% (active).
For `COc1ccc(NC(=O)CSc2nc(-c3ccco3)cc(C(F)(F)F)n2)c(OC)c1`, the survival was 56% (inactive).
In the case of `COc1ccc(NC(=O)CN2C(=O)C(=O)c3ccccc32)c(OC)c1`, the survival is reported as 52% (active).
With `COCCNc1oc(-c2ccc(COc3ccc(OC)cc3)o2)nc1C#N` the survival was 79% (inactive).
For `CS(=O)(=O)N1CCc2cc(C(=O)Nc3ccc(C(F)(F)F)cc3)ccc21`, the survival was 76% (inactive).
`Nc1c(C(=O)Nc2cccc(F)c2)sc2nc(-c3cccs3)ccc12` was tested, and the survival was 69% (inactive).
In the case of `Cc1[nH]c2ccc(-c3nnc(SCC(=O)N4CCc5ccccc54)o3)cc2c1C`, the survival is reported as 84% (inactive).
With `CCOC(=O)c1c(C)n(-c2ccccc2)c2ccc(OC(=O)c3cccc(Cl)c3)cc12` the survival was 79% (inactive).
With `COc1ccc(C2C(=O)N(C3CCC(C)CC3)CC(=O)N2CCC2=CCCCC2)cc1OC` (centres undefined) the survival was -1% (active).
With `O=C(Nc1ccccc1Cl)c1cc2c(-c3ccccc3)nn(-c3ccccc3)c2s1` the survival was 56% (inactive).
With `N#CSc1ccc2nc(N)sc2c1` the survival was 66% (inactive).

Reference: PubChem BioAssay AID463173 (ICCB-Longwood Screening Facility, Harvard Medical School, 2010)
